Experimental findings from PubChem BioAssay (NCATS) are described below.

In test [1] the target is Lysosomal acid glucosylceramidase (Homo sapiens) (UniProt P04062). Nature of the test: Glucocerebrosidase-p2 (AID 348; in the data active = potency below about 10 µM). To be noted: purified GBA, blue fluorogenic substrate, 40 min. The essentials:
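Compounds titrated from 0.6 nM upwards against 0.2 nM enzyme in pH 5.9 citric acid/KH2PO4, taurocholate, tween-20; blue fluorogenic substrate 80 uM, 40 min room temperature, stopped and read Ex 365/Em 440 for AC50.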

A short description of test [2]: Cell Viability - Jurkat (AID 426). The settings on record: qHTS. Summed up: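 Jurkat (clone E6-1, human T-cell leukemia) cells, 5000/well in complete medium, were exposed to compound for 40 hr at 37 °C. Viability was read as intracellular ATP by CellTiter-Glo luminescence; AC50 came from Hill fits of concentration-response data.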

Molecules are shown by their SMILES. Values without a mark were called inactive.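 Rule for the calls, unless noted: active = dose-dependent loss of cell ATP signal giving a full or clear fitted curve, ranked by lower potency value; inconclusive = weak partial curve or response only at the top dose; inactive = no loss of viability signal.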 Results filed as inconclusive are left out. Where only a bound is given, the exact number is not on record here.
Potency is the fitted concentration of half-maximal effect.

Chain of Lysosomal acid glucosylceramidase (Homo sapiens) (P04062 whole entry, looked up): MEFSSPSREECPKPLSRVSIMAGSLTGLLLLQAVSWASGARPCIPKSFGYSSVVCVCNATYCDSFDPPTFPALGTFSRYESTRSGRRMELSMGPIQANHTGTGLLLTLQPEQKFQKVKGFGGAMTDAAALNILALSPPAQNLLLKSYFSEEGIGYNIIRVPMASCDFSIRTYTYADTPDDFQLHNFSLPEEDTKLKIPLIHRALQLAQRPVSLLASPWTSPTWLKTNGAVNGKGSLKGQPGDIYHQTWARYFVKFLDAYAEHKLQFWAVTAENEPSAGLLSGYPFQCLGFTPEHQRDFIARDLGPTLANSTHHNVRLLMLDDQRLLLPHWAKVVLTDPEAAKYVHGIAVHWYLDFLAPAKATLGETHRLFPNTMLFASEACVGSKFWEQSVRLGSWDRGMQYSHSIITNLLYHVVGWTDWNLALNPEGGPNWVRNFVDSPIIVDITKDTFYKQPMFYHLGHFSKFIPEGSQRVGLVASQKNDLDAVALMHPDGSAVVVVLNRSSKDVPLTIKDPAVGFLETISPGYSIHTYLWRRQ

Turning to `Cc1ccccc1CN1C2=NCCN2C(=O)C2=C1CCN(Cc1ccccc1)C2`, in test [1], the Potency is greater than 11.4 µM.

Take `Cc1ccc(N)cc1O`: the Potency in test [2] is greater than 92 µM.

On to `CC(=O)O[C@@H]1CC(C)=C2[C@H]1[C@H](C)CC[C@H]2/C=C(\C)C(=O)O`, for which, in test [2], the Potency is greater than 92 µM.
